Measurements published in PubChem BioAssay (Tox21).
Results filed as inconclusive are left out. The source made the active and inactive calls. Unless noted, calls come from the whole dose curve.

How the values were obtained:
[1] = qHTS assay to identify small molecule agonists of the NFkB signaling pathway (AID 1159509; active = well fitted curve in the direction sought with a large enough effect in the signal ratio in the repeat runs, not every such curve was filed as active; the % refers to the signal ratio; note: series mostly up to about 61 µM; % is set by controls: 0 for no effect and ±100 for the full control effect)
Summary of the method: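 After overnight attachment, reporter cells received test compounds, DMSO or positive controls and were incubated 5 hr at 37 C. FRET substrate was then added for 1.5 hr at room temperature before dual-emission fluorescence reading.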

[2] = qHTS assay to identify small molecule agonists of the NFkB signaling pathway - cell viability counter screen (AID 1159515); note: series mostly up to about 61 µM; % is set by controls: 0 for no effect and ±100 for the full control effect; nearly all actives have a fitted effect of over 55% in size
Summary of the method: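 NFkB-bla ME-180 cells, 2,000/well, were plated overnight at 37 C, 5% CO2, then exposed to compounds in DMSO for 5 hr. After the bla FRET read, CellTiter-Glo was added to the same wells; luminescence was read after 30 min at room temperature.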

[3] = qHTS assay to identify small molecule agonists of the endoplasmic reticulum stress response signaling pathway (AID 1159516; active = well fitted activation curve with a large enough effect in the signal ratio in the repeat runs, not every such curve was filed as active; the % refers to the signal ratio; note: % is set by controls: 0 for no effect and ±100 for the full control effect)
Summary of the method: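 CellSensor ESRE-bla HeLa cells, carrying a beta-lactamase reporter driven by the ER stress response element, were plated overnight and exposed to compounds for 5 hr at 37 C. Reporter activity was read as FRET substrate fluorescence after 2 hr at room temperature.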

[4] = qHTS assay to identify small molecule agonists of the endoplasmic reticulum stress response signaling pathway - cell viability counter screen (AID 1159517); note: series mostly up to about 61 µM; % is set by controls: 0 for no effect and ±100 for the full control effect; nearly all actives have a fitted effect of over 50% in size
Summary of the method: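 Cells, HeLa ESRE-bla; density, 1,500/well; dosing, 5 hr at 37 C, 5% CO2; readout, CellTiter-Glo luminescence after 30 min RT.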

[5] = qHTS assay to identify small molecule antagonists of the retinoid-related orphan receptor gamma (ROR-gamma) signaling pathway - cell viability counter screen (AID 1159520; active = well fitted curve in the direction sought with a large enough effect in the repeat runs; an effect the other way counts as inactive or inconclusive; note: % is set by controls: 0 for no effect and ±100 for the full control effect; nearly all actives have a fitted effect of over 50% in size)
Summary of the method: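 Cytotoxicity was read from cellular ATP (CellTiter-Glo luminescence) after 16 hr at 37 C with 1 uM doxycycline induction. The inducer was added 2 hr after compound transfer to Tet-on ROR gamma CHO cells.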

[6] = target: Nuclear receptor ROR-gamma (Homo sapiens) (UniProt P51449); assay: qHTS assay to identify small molecule antagonists of the retinoid-related orphan receptor gamma (ROR-gamma) signaling pathway (AID 1159521; active = well fitted curve in the direction sought with a large enough effect in the repeat runs; an effect the other way counts as inactive or inconclusive;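 note: CHO cells with doxycycline inducible ROR-gamma driving an RORE luciferase reporter; top concentration of the series differs between compounds; % is set by controls: 0 for no effect and ±100 for the full control effect; nearly all actives have a fitted effect of over 50% in size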)
Summary of the method: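 Readout: ONE-Glo luciferase luminescence, 30 min at room temperature. System: Tet-on RORγ CHO, RORE-LUC. Sequence: compound 2 h, doxycycline 1 uM final, 16 h at 37 C.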

[7] = qHTS assay to identify small molecule agonists of the AP-1 signaling pathway - cell viability counter screen (AID 1159525); note: nearly all actives have a fitted effect of over 55% in size
Summary of the method: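 Luminescent ATP readout (Cell Titer Glo, 30 min RT), normalised to DMSO and tetra n-octyl ammonium bromide controls. Cells were ME-180 AP-1-bla in 0.5% dialyzed FBS Opti-MEM, with a 5 h, 37 °C compound exposure.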

[8] = qHTS assay to identify small molecule agonists of the AP-1 signaling pathway (AID 1159526); note: % is set by controls: 0 for no effect and ±100 for the full control effect
[9] = target: Retinoic acid receptor RXR-alpha (Homo sapiens) (UniProt P19793); assay: qHTS assay to identify small molecule agonists of the RXR signaling pathway (AID 1159527); note: % is set by controls: 0 for no effect and ±100 for the full control effect; nearly all actives have a fitted effect of over 35% in size
Summary of the method: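 Reporter activation is measured as beta-lactamase activity via FRET substrate cleavage (emission 460/530 nm) in HEK 293T cells expressing an RXR-alpha-driven bla construct, following 16 hr compound exposure at 37 C.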

[10] = qHTS assay to identify small molecule antagonists of the vitamin D receptor (VDR) signaling pathway - cell viability counter screen (AID 743225; active = well fitted curve in the direction sought with a large enough effect in the repeat runs; an effect the other way counts as inactive or inconclusive; note: % is set by controls: 0 for no effect and ±100 for the full control effect; nearly all actives have a fitted effect of over 50% in size)
Summary of the method: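 Cytotoxicity toward the VDR-bla HEK 293T line was scored by ATP-based CellTiter-Glo luminescence, read in the wells already used for the beta-lactamase readout after 16 h compound treatment under 3 nM 1-alpha,25-dihydroxyvitamin D3 stimulation.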

Sequence of Retinoic acid receptor RXR-alpha (Homo sapiens) (P19793 whole entry, looked up): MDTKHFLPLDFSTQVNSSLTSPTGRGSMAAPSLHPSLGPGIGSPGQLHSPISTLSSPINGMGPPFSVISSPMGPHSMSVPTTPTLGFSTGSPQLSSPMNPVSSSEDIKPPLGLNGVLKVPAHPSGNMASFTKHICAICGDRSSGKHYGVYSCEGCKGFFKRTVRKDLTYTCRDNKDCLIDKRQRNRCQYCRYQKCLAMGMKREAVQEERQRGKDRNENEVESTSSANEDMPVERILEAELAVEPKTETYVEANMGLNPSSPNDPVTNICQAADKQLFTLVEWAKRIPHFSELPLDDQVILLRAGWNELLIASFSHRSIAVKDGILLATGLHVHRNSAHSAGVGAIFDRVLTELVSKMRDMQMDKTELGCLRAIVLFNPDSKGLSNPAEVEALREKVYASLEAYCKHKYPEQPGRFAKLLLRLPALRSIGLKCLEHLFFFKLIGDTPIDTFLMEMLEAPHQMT

CCC1COC(=O)O1 (stereo unspecified)
inactive: outcome [1] | outcome [2] | outcome [3] | outcome [4] | outcome [5] | outcome [6] | outcome [7] | outcome [8] | Potency [9]

CCCCOC(=O)C(=O)OCCCC
inactive: outcome [10] | outcome [1] | outcome [2] | outcome [3] | outcome [4] | outcome [5] | outcome [6] | outcome [7] | outcome [8] | Potency [9]

COc1ccc(/C=N/NC(=O)c2ccncc2)cc1OC
inactive: outcome [1] | outcome [2] | outcome [3] | outcome [4] | outcome [5] | outcome [6] | outcome [7] | outcome [8] | Potency [9]

O=C(O)Cc1cccc(-c2cc(CCCCCCc3ccc(O[C@H]4O[C@H](CO)[C@@H](O)[C@H](O)[C@@H]4O)c(-c4cccc(CC(=O)O)c4)c3)ccc2O[C@H]2O[C@H](CO)[C@@H](O)[C@H](O)[C@@H]2O)c1
inactive: viability change, negative = cytotoxic [10] 5.12% [at 0.628 µM] | activation [1] 0.357% [at 0.628 µM] | activity, negative = cytotoxic [2] 0.959% [at 0.628 µM] | activation [3] 1.35% [at 0.628 µM] | activity change, negative = cytotoxicity [4] 4.41% [at 0.628 µM] | activity, negative = cytotoxicity [5] 0.991% [at 0.349 µM] | activity change, negative = inhibition [6] -17.6% [at 0.35 µM] | viability change, negative = cytotoxic [7] 1.08% [at 0.29 µM] | activation [8] -4.69% [at 0.29 µM] | activation [9] 6.74% [at 0.29 µM]

FC(F)(F)/C(=N\OCC1OCCO1)c1ccc(Cl)cc1
inactive: outcome [1] | outcome [2] | outcome [3] | outcome [4] | outcome [5] | outcome [6] | outcome [7] | outcome [8] | Potency [9]

CCOC(=O)C(C)(C)C
inactive: outcome [1] | outcome [2] | outcome [3] | outcome [4] | outcome [5] | outcome [6] | outcome [7] | outcome [8] | Potency [9]

OCCCCCCCl
inactive: outcome [1] | outcome [2] | outcome [3] | outcome [4] | outcome [5] | outcome [6] | outcome [7] | outcome [8] | Potency [9]

C=C[C@@H](C)CCC=C(C)C
inactive: outcome [1] | outcome [2] | outcome [3] | outcome [4] | outcome [5] | outcome [6] | outcome [7] | outcome [8] | Potency [9]

CC(=O)c1ccc2c(c1)CCCC2
inactive: outcome [1] | outcome [2] | outcome [3] | outcome [4] | outcome [5] | outcome [6] | outcome [7] | outcome [8] | Potency [9]

Oc1ccccc1Cc1ccccc1O
inactive: outcome [1] | outcome [2] | outcome [3] | outcome [4] | outcome [5] | outcome [6] | outcome [7] | outcome [8] | Potency [9]

O=C(COCCOCCOCC(=O)Nc1c(I)cc(I)c(C(=O)O)c1I)Nc1c(I)cc(I)c(C(=O)O)c1I
inactive: outcome [10] | outcome [1] | outcome [2] | outcome [3] | outcome [4] | outcome [5] | outcome [6] | outcome [7] | outcome [8] | Potency [9]

CCC(C)N (stereo unspecified)
inactive: outcome [10] | outcome [1] | outcome [2] | outcome [3] | outcome [4] | outcome [5] | outcome [6] | outcome [7] | outcome [8] | Potency [9]

CCN1CN(CC)CN(CC)C1
inactive: outcome [1] | outcome [2] | outcome [3] | outcome [4] | outcome [5] | outcome [6] | outcome [7] | outcome [8] | Potency [9]

CCCCC(CC)CNC(=O)CC(C)OC(=O)CCC(=O)O (stereo unspecified)
inactive: outcome [10] | outcome [1] | outcome [2] | outcome [3] | outcome [4] | outcome [5] | outcome [6] | outcome [7] | outcome [8] | Potency [9]

O=S(=O)(O)SSS(=O)(=O)O
inactive: outcome [10] | outcome [1] | outcome [2] | outcome [3] | outcome [4] | outcome [5] | outcome [6] | outcome [7] | outcome [8] | Potency [9]

Cc1ccccc1C(=O)N1CC/C(=N\OS(=O)(=O)O)c2ccc(Cl)cc21
inactive: outcome [1] | outcome [2] | outcome [3] | outcome [4] | outcome [5] | outcome [6] | outcome [7] | outcome [8] | Potency [9]

COc1ccc(NS(=O)(=O)c2ccc(N)cc2)nn1
inactive: outcome [1] | outcome [2] | outcome [3] | outcome [4] | outcome [5] | outcome [6] | outcome [7] | outcome [8] | Potency [9]

Cn1c(=O)c2c(ncn2CC2OCCO2)n(C)c1=O
inactive: outcome [1] | outcome [2] | outcome [3] | outcome [4] | outcome [5] | outcome [6] | outcome [7] | outcome [8] | Potency [9]

CC(C)c1ccccc1O
inactive: outcome [10] | outcome [1] | outcome [2] | outcome [3] | outcome [4] | outcome [5] | outcome [6] | outcome [7] | outcome [8] | Potency [9]

C=CCOC(=O)c1ccc(C(=O)OCC=C)c(C(=O)OCC=C)c1
inactive: outcome [1] | outcome [2] | outcome [3] | outcome [4] | outcome [5] | outcome [6] | outcome [7] | outcome [8] | Potency [9]

CCCCCCCCCCCCOC(C)=O
inactive: outcome [1] | outcome [2] | outcome [3] | outcome [4] | outcome [5] | outcome [6] | outcome [7] | outcome [8] | Potency [9]

CCCCCCCC/C=C\CCCCCCCC(=O)OC[C@@H](O)[C@H]1OC[C@H](O)[C@H]1O
inactive: outcome [1] | outcome [2] | outcome [3] | outcome [4] | outcome [5] | outcome [6] | outcome [7] | outcome [8] | Potency [9]

CCOC(=O)OCC/C(SC(=O)OCC)=C(\C)N(C=O)Cc1cnc(C)nc1N
inactive: outcome [1] | outcome [2] | outcome [3] | outcome [4] | outcome [5] | outcome [6] | outcome [7] | outcome [8] | Potency [9]

C[N+](C)(C)CC(O)CCl (stereo unspecified)
inactive: outcome [1] | outcome [2] | outcome [3] | outcome [4] | outcome [5] | outcome [6] | outcome [7] | outcome [8] | Potency [9]

Cc1cc(C)cc([N+](=O)[O-])c1
inactive: outcome [1] | outcome [2] | outcome [3] | outcome [4] | outcome [5] | outcome [6] | outcome [7] | outcome [8] | Potency [9]

CN(C)CCCNCCC#N
inactive: outcome [1] | outcome [2] | outcome [3] | outcome [4] | outcome [5] | outcome [6] | outcome [7] | outcome [8] | Potency [9]
